In article PMC5540273 (PLoS ONE, 2017):

Test system: PRKG2
Conditions: concentration: 1 μM, replicates: in singlicate; n = 1
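Note: KINOMEscan kinase panel screen.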

Row | SMILES | %Inh [%]
1 | COc1ccc(-n2cnc3c(N)ncnc32)cc1 [SKF-97236] | 33
2 | FC(F)(F)c1ccc(-c2ncn(CCCN3CCOCC3)c2-c2ccncc2)cc1 [SB-217780] | 25
3 | CCc1nc(-c2cccc(C)c2)c(-c2ccncc2)s1 | 11
4 | COC(=O)c1c(-c2ccccc2)c2cc(Br)ccc2c(=O)n1Cc1ccc(NC(=O)CCC(=O)O)cc1 | 0
5 | Cc1ccc(-c2ccc3c(ccc4sc5c(c43)NC[C@@H](C)N=C5N(C)C)n2)cn1 | 0
6 | Cc1nnc(-c2ccc(C)c(-c3ccc(C(=O)O)cc3)c2)o1 [GW608005] | 0
7 | CCCNC(=O)Nc1ccc(Oc2ncnc3ccn(C)c23)cc1 | 0
8 | Nc1n[nH]c2nnc(-c3ccccc3)c(-c3ccccc3)c12 [GW554060] | 0
9 | COC(=O)c1c(-c2ccccc2)c2cc(Br)ccc2c(=O)n1Cc1ccc(S(C)(=O)=O)cc1 | 8
10 | O=c1cc(N2CCOCC2)nc2n(Cc3ccc(F)c(Cl)c3)ccn12 [GSK2297099] | 0
11 | COc1cc(Nc2nccc(N3CCC(NC(=O)C4COc5ccccc5O4)C3)n2)cc(OC)c1OC (stereo not drawn) [GSK1379761] | 3
12 | CCCC(=O)Nc1n[nH]c2ncc(-c3cccc4ccccc34)cc12 [SB-642057] | 0
13 | CCn1c(-c2nonc2N)nc2ccccc21 [SB-693162/GW549034] | 67
14 | O=C(Nc1n[nH]c2nc(-c3ccccc3)c(Br)cc12)C1CC1 [SB-708998] | 0
15 | Cn1c(=O)c(F)c(Nc2ccc(I)cc2F)c2c(=O)n(OC[C@H](O)CO)cnc21 | 7
16 | COc1cc2nccc(Nc3ccc(OCc4ccc(NC(C)=O)cc4)cc3)c2cc1OC.Cl [GW440135] | 0
17 | Cl.c1ccc(Cn2cnc3cc(Nc4ncnc5ccccc45)ccc32)cc1 [GW272142] | 0
18 | Nc1ncnc2c1ncn2-c1cccc2ccccc12 [SKF-97184] | 0

Row | SMILES | %Inh [%]
19 | O=C(NCCNc1ccnc(Nc2ccc(F)cc2)n1)Nc1ccc2c(c1)OCO2 [GSK1379882] | 0
20 | O=C(Nc1n[nH]c2cc(-c3ccccc3F)ccc12)C1CC1 [SB-733371] | 0
21 | COc1ccc(-c2coc3ccc(-c4nnc(SCc5cccc(C#N)c5)o4)cc23)cc1 | 21
22 | Cc1nc(N(C)[C@H]2CN(C(=O)CC#N)CC[C@H]2C)c2cc[nH]c2n1 | 0
23 | Cc1cccc(-c2nc(Nc3ccc4c(cnn4C)c3)c3ccccc3n2)n1 [GW876731] | 0
24 | Cl.NS(=O)(=O)c1cccc(Nc2cc(-c3ccc(F)cc3)n[nH]2)c1 [GW824645] | 0
25 | COc1ccc(-c2cc3c(C)nc(N)nc3n([C@H]3CC[C@H](OCCO)CC3)c2=O)cn1 | 0
26 | COc1ccc(-c2cc3c(C)nc(N)nc3n([C@H]3CC[C@H](O)CC3)c2=O)cn1 | 0
27 | CN(C)c1cc(-c2ccc3c(N)n[nH]c3c2)nc(N)n1 [GSK2219329] | 1
28 | O=C1NC(=O)C(c2ccccc2)=C1Nc1cccc(O)c1 [SB-390534] | 2
29 | Fc1cccc(CSc2nnc(-c3ccc4c(c3)CCO4)o2)c1 | 26
30 | COc1cc2ncn(-c3cc(OCCCc4ccccc4)c(C(N)=O)s3)c2cc1OC [GSK205189] | 0
31 | COc1cc(Nc2ccnc3ccc(C(F)(F)F)cc23)cc(OC)c1OC [GW577382] | 6
32 | COc1cccc(-n2cnc3c(N)ncnc32)c1 [SKF-97416] | 14
33 | COc1cccc(C2=C(Nc3cccc(C(=O)O)c3)C(=O)NC2=O)c1 [SB-390770] | 0
34 | Nc1nc(N)c2nc(-c3ccccc3)[nH]c2n1 [SKF-12778] | 0
35 | CCC(=O)c1c(-c2ccccc2)c2cc(Cl)ccc2c(=O)n1Cc1cc(S(C)(=O)=O)n(CC(F)F)n1 | 0
36 | CCS(=O)(=O)c1ccc(OC)c(Nc2ncc(-c3ccc(F)cc3)o2)c1.Cl [GW591947] | 0
